Data from PubChem BioAssay (NCATS).
Values joined by “and” are separate entries in the source; they are usually repeats but may differ in a detail not shown here. Equal values may be shown once. Records with an inconclusive call do not appear. Active and inactive are the calls of the source. Unless noted, calls come from the whole dose curve; as a rule, active = well fitted curve in the direction sought with a large enough effect; inconclusive = small, poorly fitted or top-dose-only effect, or another doubt; inactive = no such curve, though single readings can be large; an effect the other way counts as inactive or inconclusive.

Tests used:
[1] = biological target: Guanine nucleotide-binding protein G(i) subunit alpha-1 (Homo sapiens) (UniProt P63096); assay: qHTS Assay for Inhibitors of RGS12 GoLoco Motif Activity (Green Fluorophore) (AID 879);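 note: 0% = labeled peptide with Gαi1 and full inhibition = labeled peptide alone without protein; negative values mean loss of peptide binding seen as reduced polarization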
In short: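 Fluorescence polarization assay: 50 nM Gαi1 with 10 nM FITC-labeled RGS12 GoLoco peptide in 10 mM Tris pH 7.5, 150 mM NaCl, 0.1 mM GDP, 0.05% NP40, 10 min at room temperature with compound.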

[2] = biological target: Cytochrome P450 2C9 (Homo sapiens) (UniProt P11712); assay: qHTS Assay for Inhibitors and Substrates of Cytochrome P450 2C9 (AID 883); note: nearly all actives have a fitted effect of over 60% in size; note: potency is the fitted concentration of half-maximal effect
In short: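 Human CYP2C9 (10nM) with Luciferin-H at 100uM (its KM) in 25mM KPO4; compound preincubated 10 min at 37C, then NADPH regeneration for 60 min at 37C. Luciferin read by luminescence after detection reagent; normalized to 57uM sulphaphenazole as full inhibition.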

[3] = biological target: Cytochrome P450 3A4 (Homo sapiens) (UniProt P08684); assay: qHTS Assay for Activators of Cytochrome P450 3A4 (AID 885); note: nearly all actives have a fitted effect of over 65% in size
In short: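 Quantitative HTS format: compounds preincubated with 20nM human CYP3A4 and Luciferin-PPXE substrate at KM, reaction started by NADPH regeneration, stopped after 60 min, luciferase luminescence read 20 min later.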

[4] = qHTS Assay for Identification of Small Molecule Antagonists for NFkB Signaling Pathway (AID 895; active = well fitted inhibition curve with a large enough effect in the signal ratio, with a control signal flat, not every such curve was filed as active; the % refers to the signal ratio; note: % is set by controls: 0 for no effect and ±100 for the full control effect)
In short: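 ME-180 NFkB-bla cells (beta-lactamase under NFkB response element), plated overnight, treated with compound then 10 pM TNF alpha (about EC50) for 5 hrs at 37 C. LiveBLAzer FRET read at 460/530 nm emission, 405 nm excitation.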

[5] = Confirmation and Secondary Assay for Modulators of Hemoglobin Beta Chain Splicing at IVS2 654 locus (AID 910);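 note: HeLa cells stably carrying EGFP split by mutant beta-globin IVS2-654 intron; % of control where 0% means no effect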
In short: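 HeLa cells stably expressing EGFP interrupted by β-globin IVS2-654 intron, seeded overnight in Opti-MEM/2% FCS, then treated 2 days at 37 °C. Restored splicing read as total peak GFP intensity per well by laser scanning cytometry (488 nm excitation, 500–520 nm emission); 500 nM antisense PNA as control.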

[6] = qHTS Assay for Identification of Small Molecule Agonists for Thrombopoietin (TPO) Signaling Pathway (AID 917); note: % is set by controls: 0 for no effect and ±100 for the full control effect
In short: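 IL-3-dependent murine pro-B Ba/F3 cells, stably transfected with human TPO receptor and GpIIb-promoter luciferase, are incubated 24 hrs at 37 C with test compound and 26 pM TPO; luciferase signal is read after 10 min at room temperature.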

[7] = Confirmation and Secondary Assay for Modulators of Hemoglobin Beta Chain Splicing at IVS2 705 locus (AID 930);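 note: HeLa cells stably expressing the EGFP-705 splicing reporter; GFP fluorescence per well restored by corrected splicing of the IVS2-705 intron in EGFP; series mostly up to about 46 µM; % of control where 0% means no effect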
In short: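 HeLa IVS2-705 EGFP reporter cells, 500/well, compound 2 d at 37C; correct splicing yields fluorescent EGFP. Control: 500 nM antisense PNA. Read-out: total peak GFP intensity.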

[8] = biological target: Muscarinic acetylcholine receptor M1 (Rattus norvegicus) (UniProt P08482); assay: qHTS Assay for Antagonists of Acetylcholine Muscarinic M1 Receptor: Kinetic Measurement of Intracellular Calcium Response (AID 943); note: nearly all actives have a fitted effect of over 75% in size; note: potency is the fitted concentration of half-maximal effect
In short: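 Rat M1-CHO cells, 2000/well, overnight → Fluo-4 no-wash dye with probenecid, 1 h 37C → compound 10 min, room temp → basal read 6 s → carbachol EC80 (100 nM) → 4 min kinetic read; peak/basal.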

[9] = biological target: Pyruvate kinase (Leishmania mexicana) (UniProt Q27686); assay: qHTS Validation Assay for Inhibitors of Leishmania Mexicana Pyruvate Kinase (AID 945);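 note: 0% = DMSO only neutral control wells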
In short: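 Eight-point qHTS titrations; enzyme 0.2 nM LmPYK (E451W mutant); substrates 0.5 mM PEP, 0.1 mM ADP; 7 mM MgCl2; 1 h room temperature; PKLight luminescence normalized to neutral control.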

[10] = biological target: Cytochrome P450 3A4 (Homo sapiens) (UniProt P08684); assay: qHTS Assay for Inhibitors and Substrates of Cytochrome P450 3A4 (AID 884); note: nearly all actives have a fitted effect of over 50% in size; note: potency is the fitted concentration of half-maximal effect
In short: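 20 nM human CYP3A4 with 25 uM Luciferin-PPXE (at KM) in 200 mM KPO4, preincubated 10 min with compound; NADPH regeneration started a 60 min RT reaction. Luciferin detected by luminescence, normalized to 57 uM ketoconazole as full inhibition.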

[11] = biological target: Cytochrome P450 2D6 (Homo sapiens) (UniProt P10635); assay: qHTS Assay for Inhibitors and Substrates of Cytochrome P450 2D6 (AID 891); note: nearly all actives have a fitted effect of over 60% in size; note: potency is the fitted concentration of half-maximal effect
In short: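 Human CYP2D6 (5 nM) with 30 uM Luciferin-ME EGE (at Km) in 100 mM KPO4, compound preincubated 10 min, then NADPH regeneration system for 60 min at room temperature. Luciferin read by luminescence; normalized to 1.43 uM quinidine.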

[12] = biological target: Cytochrome P450 2C19 (Homo sapiens) (UniProt P33261); assay: qHTS Assay for Inhibitors and Substrates of Cytochrome P450 2C19 (AID 899); note: % is set by controls: 0 for no effect and ±100 for the full control effect; nearly all actives have a fitted effect of over 60% in size
In short: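 5 nM human CYP2C19 with 10uM Luciferin-H EGE (at KM) in 50mM KPO4, compound preincubated 10 min at 37C, then NADPH regeneration for 60 min at 37C. Luciferin read by luminescence after detection reagent; normalized to 57uM ketoconazole as full inhibition.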

[13] = qHTS Assay for Identification of Small Molecule Agonists for Hypoxia Response Element Signaling Pathway (AID 914; active = well fitted activation curve with a large enough effect in the signal ratio, with a control signal flat, not every such curve was filed as active; the % refers to the signal ratio; note: % of control where 0% means no effect); conditions: ME-180 (cervical carcinoma) HRE-bla reporter, beta-lactamase ratio, CoCl2, 17 h; hits give high values
In short: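 HRE-bla ME-180 assay for agonist-like enhancement of an EC50 CoCl2 stimulus: 17 h at 37 degrees Celsius, CCF4 for 2.5 h, ratiometric 460/530 nm signal converted to %Activity and fitted to AC50.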

[14] = biological target: Muscarinic acetylcholine receptor M1 (Rattus norvegicus) (UniProt P08482); assay: qHTS Assay for Antagonists of Acetylcholine Muscarinic M1 Receptor: Measurement of IP-One Response (AID 944); note: nearly all actives have a fitted effect of over 75% in size; note: potency is the fitted concentration of half-maximal effect
In short: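 M1-CHO (rat), 2000 cells/well, overnight recovery; cpd 10 min; carbachol EC80 (200 nM), 30 min, HEPES buffer + 50 mM LiCl pH 7.4; IP-One HTRF, Ex 337, Em 620/665 nm.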

[15] = Cellular Toxicity (caspase-3) Hek293 (AID 664);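 note: cells exposed to compound for 16 h at 37 °C before readout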
In short: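 Cells plated, 5 hr at 37 °C; compounds added; 16 hr at 37 °C; Caspase-Glo 3/7 reagent, 20 min RT; luminescence read. Activation expressed relative to DMSO and 100 uM tamoxifen, AC50 by Hill model.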

[16] = Cellular Toxicity (caspase-3) N2a (AID 665);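 note: compound exposure lasted 16 h at 37 °C before readout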
In short: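 N2a cells, 1500/well, 5 h settle at 37 °C; cpd 16 h, 37 °C; Caspase-Glo 3/7, 1 h RT; luminescence. Norm: DMSO = 0, 10 uM staurosporine = 100%. AC50, Hill fit.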

[17] = Cellular Toxicity (caspase-3) NIH 3T3 (AID 666);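 note: 0% = DMSO basal and 100% = 100 µM tamoxifen stimulation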
In short: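 Luminescence from aminoluciferin released by caspase-3/7 cleavage of a peptide substrate served as read-out. Mouse fibroblast NIH 3T3 cells were exposed to compounds over a concentration range for 16 hours, and AC50 values came from standard Hill modelling.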

[18] = Cellular Toxicity (caspase-3) Renal Proximal Tubule (AID 667);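 note: cells exposed to compound for 16 hours at 37 °C before detection; 0% = DMSO basal and 100% = 10 µM staurosporine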
In short: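 Caspase-Glo 3/7 read-out, rat primary kidney proximal tubule cells. Compound exposure 16 h, 37 °C; detection after 1 h at RT. Activity scaled to DMSO and 10 uM staurosporine.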

[19] = Cell Viability - LYMP2-001 (AID 921);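 note: potency is the fitted concentration of half-maximal effect; cells exposed to compound for 24 h at 37 °C; nearly all actives have a fitted effect of over 70% in size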
In short: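 A lymphoblastoid cell line of human origin was treated with library compounds across a concentration series for 24 hours, and viable cell number was estimated from ATP-driven luciferase light output. Hill modeling gave AC50.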

[20] = MultiTox-Fluor Cytotoxicity Assay - LYMP1-001 - Dead Cells (AID 946); note: potency is the fitted concentration of half-maximal effect
In short: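 In this qHTS, 15 uM tetraoctylammonium bromide defined 100% and DMSO defined basal activity. Lymphoblastoid cells (LYMP1-001, 2500 per well) received compound for 16 hr at 37 C before a fluorogenic dead-cell substrate readout at 485/520 nm.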

Chain of Cytochrome P450 3A4 (Homo sapiens) (P08684 whole entry, looked up): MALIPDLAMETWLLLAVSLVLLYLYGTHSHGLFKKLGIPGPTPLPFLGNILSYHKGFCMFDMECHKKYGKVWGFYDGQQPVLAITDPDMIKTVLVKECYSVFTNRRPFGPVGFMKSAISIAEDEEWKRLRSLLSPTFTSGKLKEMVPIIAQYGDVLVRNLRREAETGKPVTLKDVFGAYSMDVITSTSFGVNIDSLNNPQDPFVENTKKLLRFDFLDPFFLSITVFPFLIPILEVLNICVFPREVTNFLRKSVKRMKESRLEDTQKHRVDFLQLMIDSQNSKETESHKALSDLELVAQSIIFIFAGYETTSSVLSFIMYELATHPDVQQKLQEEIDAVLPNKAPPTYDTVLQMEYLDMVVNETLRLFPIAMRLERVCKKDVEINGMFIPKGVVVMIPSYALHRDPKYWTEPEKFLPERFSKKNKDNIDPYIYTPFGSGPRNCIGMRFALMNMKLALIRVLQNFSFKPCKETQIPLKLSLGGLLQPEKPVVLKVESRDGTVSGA
Chain of Muscarinic acetylcholine receptor M1 (Rattus norvegicus) (P08482 whole entry, looked up): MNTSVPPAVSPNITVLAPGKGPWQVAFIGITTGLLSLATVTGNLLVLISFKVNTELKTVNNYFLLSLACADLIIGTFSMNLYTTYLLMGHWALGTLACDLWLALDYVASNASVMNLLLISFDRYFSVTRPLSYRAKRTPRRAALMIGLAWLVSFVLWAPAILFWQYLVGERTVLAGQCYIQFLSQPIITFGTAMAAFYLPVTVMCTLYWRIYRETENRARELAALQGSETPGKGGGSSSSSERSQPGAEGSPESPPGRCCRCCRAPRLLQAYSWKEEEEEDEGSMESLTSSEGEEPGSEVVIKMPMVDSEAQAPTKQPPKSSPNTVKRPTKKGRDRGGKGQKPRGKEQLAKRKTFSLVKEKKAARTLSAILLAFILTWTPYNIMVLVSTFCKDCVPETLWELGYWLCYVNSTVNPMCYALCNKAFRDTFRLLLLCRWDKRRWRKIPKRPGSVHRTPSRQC
Chain of Pyruvate kinase (Leishmania mexicana) (Q27686 2-499 E452W): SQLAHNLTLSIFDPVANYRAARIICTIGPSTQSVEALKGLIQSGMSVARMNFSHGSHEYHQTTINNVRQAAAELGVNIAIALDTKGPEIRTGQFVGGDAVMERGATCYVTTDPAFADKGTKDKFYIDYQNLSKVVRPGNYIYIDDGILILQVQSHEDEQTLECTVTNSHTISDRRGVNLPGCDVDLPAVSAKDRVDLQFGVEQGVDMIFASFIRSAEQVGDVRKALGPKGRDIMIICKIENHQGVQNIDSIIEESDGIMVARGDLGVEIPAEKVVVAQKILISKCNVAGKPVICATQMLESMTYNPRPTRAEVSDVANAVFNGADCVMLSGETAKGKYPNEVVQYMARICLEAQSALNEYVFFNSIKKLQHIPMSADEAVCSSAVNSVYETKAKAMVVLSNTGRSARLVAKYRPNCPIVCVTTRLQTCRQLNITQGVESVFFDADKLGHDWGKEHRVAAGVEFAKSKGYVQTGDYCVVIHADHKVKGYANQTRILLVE
Chain of Cytochrome P450 2D6 (Homo sapiens) (P10635 whole entry, looked up): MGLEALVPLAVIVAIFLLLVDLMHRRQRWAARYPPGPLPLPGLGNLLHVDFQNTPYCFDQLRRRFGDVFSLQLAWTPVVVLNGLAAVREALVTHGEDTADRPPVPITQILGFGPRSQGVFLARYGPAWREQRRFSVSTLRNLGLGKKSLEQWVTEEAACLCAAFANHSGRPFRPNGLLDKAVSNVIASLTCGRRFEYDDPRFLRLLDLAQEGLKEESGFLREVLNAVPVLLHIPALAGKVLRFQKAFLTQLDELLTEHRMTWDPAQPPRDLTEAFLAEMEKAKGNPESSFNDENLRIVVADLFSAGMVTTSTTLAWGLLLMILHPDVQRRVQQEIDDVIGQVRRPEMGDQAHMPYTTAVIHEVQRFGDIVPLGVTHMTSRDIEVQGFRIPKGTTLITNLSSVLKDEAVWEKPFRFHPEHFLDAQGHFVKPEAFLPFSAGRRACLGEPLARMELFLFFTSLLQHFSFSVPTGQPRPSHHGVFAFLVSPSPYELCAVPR
Chain of Guanine nucleotide-binding protein G(i) subunit alpha-1 (Homo sapiens) (P63096 whole entry, looked up): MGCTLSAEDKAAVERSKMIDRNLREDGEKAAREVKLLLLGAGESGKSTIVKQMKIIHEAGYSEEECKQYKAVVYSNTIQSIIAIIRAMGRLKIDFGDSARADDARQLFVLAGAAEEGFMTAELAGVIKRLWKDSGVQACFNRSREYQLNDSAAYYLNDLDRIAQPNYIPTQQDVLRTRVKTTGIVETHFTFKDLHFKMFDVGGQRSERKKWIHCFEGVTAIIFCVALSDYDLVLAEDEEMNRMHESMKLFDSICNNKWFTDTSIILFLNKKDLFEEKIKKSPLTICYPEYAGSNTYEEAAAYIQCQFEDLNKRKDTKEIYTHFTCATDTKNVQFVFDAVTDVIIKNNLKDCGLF
Chain of Cytochrome P450 2C9 (Homo sapiens) (P11712 whole entry, looked up): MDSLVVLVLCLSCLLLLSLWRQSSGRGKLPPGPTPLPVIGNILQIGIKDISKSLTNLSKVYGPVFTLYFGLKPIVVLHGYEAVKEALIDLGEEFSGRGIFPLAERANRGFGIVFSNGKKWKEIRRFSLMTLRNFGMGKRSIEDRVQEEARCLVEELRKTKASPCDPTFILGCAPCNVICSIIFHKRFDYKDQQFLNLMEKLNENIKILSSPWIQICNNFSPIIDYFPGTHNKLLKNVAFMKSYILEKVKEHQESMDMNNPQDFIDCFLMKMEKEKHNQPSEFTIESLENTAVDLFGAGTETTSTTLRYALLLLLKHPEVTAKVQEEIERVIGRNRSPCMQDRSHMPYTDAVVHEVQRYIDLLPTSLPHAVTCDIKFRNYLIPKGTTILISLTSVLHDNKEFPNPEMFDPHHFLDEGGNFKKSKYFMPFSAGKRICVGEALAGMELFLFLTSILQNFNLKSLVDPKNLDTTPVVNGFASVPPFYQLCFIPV
Chain of Cytochrome P450 2C19 (Homo sapiens) (P33261 whole entry, looked up): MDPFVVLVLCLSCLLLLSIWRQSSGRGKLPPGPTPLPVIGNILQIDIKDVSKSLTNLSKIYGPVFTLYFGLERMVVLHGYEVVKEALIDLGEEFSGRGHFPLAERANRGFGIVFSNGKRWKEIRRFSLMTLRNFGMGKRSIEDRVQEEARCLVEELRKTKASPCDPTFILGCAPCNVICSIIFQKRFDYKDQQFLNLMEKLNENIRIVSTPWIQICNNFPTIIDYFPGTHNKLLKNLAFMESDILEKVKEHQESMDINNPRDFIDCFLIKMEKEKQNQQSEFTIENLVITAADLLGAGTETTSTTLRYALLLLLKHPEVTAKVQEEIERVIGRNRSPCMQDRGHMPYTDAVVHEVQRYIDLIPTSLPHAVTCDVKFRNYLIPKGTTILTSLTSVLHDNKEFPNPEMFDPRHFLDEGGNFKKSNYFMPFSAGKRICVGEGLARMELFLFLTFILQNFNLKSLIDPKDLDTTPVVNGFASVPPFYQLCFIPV

CCCCCCCCC(=O)NCc1ccc(O)c(OC)c1
inactive: outcome [1] | Potency [3] | outcome [4] | outcome [5] | outcome [6] | outcome [7] | Potency [8] | outcome [9]
active: Potency [2] 3.16 µM

CCC(=O)O[C@H]1CC[C@H]2[C@@H]3CCC4=CC(=O)CC[C@]4(C)[C@H]3CC[C@]12C
inactive: Potency [10]

CN1[C@@H]2CC[C@H]1CC(OC(=O)c1cc(Cl)cc(Cl)c1)C2 (stereo partly drawn)
active: Potency [11] 100 nM and 7.9 nM | Potency [8] 3.16 µM | Potency [14] 3.98 µM
inactive: outcome [1] | Potency [2] | Potency [10] | Potency [12] | activation [13] 16.3% | outcome [6] | outcome [9]

O=C(O)c1nn(Cc2ccc(Cl)cc2Cl)c2ccccc12
inactive: outcome [1] | Potency [11] | Potency [12] | outcome [6] | Potency [8] | Potency [14] | outcome [9]

CN(C)C(=S)SSC(=S)N(C)C
active: Potency [10] 15.8 µM | Potency [19] 0.158 µM | Potency [20] 0.794 µM
inactive: outcome [15] | outcome [16] | outcome [17] | outcome [18] | Potency [3] | outcome [5] | outcome [7]

O=C(CCl)c1ccc(Cl)cc1Cl
active: Potency [19] 3.98 µM | Potency [20] 10 µM
inactive: outcome [16] | outcome [17] | outcome [18] | Potency [10]
